Measurements published in the supplement of paper PMC11732987, “Enantioselective OTUD7B fragment discovery through chemoproteomics screening and high-throughput optimisation” (Communications Chemistry, 2025).

What was measured:
Assay in all cases: log2 ratio of Biotin-Ahx-Ub-VS probe labelling (fragment/DMSO); higher = less target engagement (more negative = stronger competition), active = hit call of the paper (q ≤ 0.05, log2 ratio ≤ -1)
Details in all cases: compound concentration: 200 uM; treatment time: 3 h
USP19 = molecular target: T1, USP19 (UniProt O94966)
T1 sequence (whole entry): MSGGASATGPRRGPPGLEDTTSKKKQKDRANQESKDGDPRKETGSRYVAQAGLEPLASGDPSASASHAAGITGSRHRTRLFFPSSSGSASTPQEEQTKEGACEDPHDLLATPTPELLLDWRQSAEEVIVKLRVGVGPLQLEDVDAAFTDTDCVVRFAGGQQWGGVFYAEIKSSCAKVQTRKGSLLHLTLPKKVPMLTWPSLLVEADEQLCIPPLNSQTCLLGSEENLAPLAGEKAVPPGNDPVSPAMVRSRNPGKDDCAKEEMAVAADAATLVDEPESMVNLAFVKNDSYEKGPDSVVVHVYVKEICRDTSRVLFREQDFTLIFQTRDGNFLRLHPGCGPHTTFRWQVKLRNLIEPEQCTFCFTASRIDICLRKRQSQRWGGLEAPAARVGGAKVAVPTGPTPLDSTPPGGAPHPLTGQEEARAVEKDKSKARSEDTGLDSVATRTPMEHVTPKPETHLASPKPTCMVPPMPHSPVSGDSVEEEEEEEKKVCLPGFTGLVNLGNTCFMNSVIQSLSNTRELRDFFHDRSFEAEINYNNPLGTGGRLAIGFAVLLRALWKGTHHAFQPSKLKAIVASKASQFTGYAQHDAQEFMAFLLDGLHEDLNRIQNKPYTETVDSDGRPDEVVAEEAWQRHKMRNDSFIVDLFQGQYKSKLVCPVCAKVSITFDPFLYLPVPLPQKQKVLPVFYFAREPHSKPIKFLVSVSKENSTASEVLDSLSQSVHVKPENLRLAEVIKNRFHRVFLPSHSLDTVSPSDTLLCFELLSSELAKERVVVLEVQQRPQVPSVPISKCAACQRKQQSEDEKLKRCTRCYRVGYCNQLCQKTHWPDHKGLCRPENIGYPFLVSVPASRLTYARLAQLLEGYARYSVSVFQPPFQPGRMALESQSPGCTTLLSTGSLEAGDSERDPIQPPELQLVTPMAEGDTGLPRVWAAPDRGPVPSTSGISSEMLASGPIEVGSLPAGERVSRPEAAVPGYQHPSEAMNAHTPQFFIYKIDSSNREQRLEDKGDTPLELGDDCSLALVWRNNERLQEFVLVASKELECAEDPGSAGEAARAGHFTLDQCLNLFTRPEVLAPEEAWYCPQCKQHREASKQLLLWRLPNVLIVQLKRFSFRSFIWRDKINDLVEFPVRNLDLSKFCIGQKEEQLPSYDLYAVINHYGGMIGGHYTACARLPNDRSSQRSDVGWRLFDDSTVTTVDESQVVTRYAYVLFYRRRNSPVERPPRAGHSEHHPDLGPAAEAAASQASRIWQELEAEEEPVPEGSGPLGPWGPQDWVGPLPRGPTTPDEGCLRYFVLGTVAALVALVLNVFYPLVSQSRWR
How it was run: (§1)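 Triplicate samples of HEK293T lysate, 495 µg each, received fragment at 200 µM or vehicle for 3 h, followed by Biotin-Ahx-Ub-VS (0.5 µM final) for 1 h. After NeutrAvidin enrichment of labelled DUBs and LysC/trypsin digestion, peptides were run by diaPASEF LC-MS/MS. The values are average log2 fragment/vehicle ratios from global-median-normalised Spectronaut label-free quantities, tested by unpaired t-test on proteins having ≥2 unique peptides.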

USP22 = molecular target: T2, USP22 (UniProt Q9UPT9)
T2 sequence (whole entry): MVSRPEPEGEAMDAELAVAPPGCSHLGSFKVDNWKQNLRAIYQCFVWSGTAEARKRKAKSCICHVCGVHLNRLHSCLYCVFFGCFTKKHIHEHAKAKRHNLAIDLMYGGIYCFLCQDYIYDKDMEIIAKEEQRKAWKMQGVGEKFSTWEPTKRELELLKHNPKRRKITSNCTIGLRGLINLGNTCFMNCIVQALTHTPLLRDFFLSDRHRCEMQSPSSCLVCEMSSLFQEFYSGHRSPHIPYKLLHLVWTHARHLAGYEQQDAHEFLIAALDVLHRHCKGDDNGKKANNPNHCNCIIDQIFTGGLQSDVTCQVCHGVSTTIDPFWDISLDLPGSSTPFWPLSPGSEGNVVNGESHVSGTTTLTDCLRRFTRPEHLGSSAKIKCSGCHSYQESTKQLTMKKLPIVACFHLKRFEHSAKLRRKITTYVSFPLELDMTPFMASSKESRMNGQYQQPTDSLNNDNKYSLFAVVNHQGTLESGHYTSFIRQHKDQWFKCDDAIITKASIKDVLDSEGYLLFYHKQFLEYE
How it was run: as §1

USP24 = USP24 (UniProt Q9UPU5)
How it was run: as §1

USP25 = molecular target: T3, USP25 (UniProt Q9UHP3)
T3 sequence (whole entry): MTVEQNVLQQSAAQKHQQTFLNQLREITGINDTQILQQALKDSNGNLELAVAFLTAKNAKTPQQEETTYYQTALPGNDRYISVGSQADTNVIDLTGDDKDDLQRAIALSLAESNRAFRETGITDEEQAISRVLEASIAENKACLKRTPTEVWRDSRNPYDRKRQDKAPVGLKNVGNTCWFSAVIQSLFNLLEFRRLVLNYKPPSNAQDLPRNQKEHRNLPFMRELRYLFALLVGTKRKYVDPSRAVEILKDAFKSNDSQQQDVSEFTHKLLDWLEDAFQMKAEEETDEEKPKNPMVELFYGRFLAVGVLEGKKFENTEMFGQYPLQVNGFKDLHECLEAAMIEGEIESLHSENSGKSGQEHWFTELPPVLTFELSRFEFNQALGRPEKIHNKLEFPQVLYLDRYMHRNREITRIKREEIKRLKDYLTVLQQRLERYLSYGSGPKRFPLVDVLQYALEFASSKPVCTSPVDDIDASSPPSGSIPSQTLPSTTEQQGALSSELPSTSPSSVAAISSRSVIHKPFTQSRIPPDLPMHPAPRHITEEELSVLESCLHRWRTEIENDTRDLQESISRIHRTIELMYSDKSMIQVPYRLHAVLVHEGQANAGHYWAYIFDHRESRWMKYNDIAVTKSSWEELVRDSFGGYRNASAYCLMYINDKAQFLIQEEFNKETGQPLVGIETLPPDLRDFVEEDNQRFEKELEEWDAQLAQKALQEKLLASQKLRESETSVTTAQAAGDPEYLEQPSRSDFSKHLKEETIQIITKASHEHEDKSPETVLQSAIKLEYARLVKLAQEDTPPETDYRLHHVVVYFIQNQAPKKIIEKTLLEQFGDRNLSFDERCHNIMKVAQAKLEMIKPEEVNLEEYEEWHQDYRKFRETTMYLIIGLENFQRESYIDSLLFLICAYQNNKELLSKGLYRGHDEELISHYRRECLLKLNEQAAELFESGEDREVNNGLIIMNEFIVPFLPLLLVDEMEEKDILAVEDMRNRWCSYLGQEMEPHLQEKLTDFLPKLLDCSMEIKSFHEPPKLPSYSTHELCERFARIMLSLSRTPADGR
How it was run: as §1

USP28 = molecular target: T4, USP28 (UniProt Q96RU2)
T4 sequence (whole entry): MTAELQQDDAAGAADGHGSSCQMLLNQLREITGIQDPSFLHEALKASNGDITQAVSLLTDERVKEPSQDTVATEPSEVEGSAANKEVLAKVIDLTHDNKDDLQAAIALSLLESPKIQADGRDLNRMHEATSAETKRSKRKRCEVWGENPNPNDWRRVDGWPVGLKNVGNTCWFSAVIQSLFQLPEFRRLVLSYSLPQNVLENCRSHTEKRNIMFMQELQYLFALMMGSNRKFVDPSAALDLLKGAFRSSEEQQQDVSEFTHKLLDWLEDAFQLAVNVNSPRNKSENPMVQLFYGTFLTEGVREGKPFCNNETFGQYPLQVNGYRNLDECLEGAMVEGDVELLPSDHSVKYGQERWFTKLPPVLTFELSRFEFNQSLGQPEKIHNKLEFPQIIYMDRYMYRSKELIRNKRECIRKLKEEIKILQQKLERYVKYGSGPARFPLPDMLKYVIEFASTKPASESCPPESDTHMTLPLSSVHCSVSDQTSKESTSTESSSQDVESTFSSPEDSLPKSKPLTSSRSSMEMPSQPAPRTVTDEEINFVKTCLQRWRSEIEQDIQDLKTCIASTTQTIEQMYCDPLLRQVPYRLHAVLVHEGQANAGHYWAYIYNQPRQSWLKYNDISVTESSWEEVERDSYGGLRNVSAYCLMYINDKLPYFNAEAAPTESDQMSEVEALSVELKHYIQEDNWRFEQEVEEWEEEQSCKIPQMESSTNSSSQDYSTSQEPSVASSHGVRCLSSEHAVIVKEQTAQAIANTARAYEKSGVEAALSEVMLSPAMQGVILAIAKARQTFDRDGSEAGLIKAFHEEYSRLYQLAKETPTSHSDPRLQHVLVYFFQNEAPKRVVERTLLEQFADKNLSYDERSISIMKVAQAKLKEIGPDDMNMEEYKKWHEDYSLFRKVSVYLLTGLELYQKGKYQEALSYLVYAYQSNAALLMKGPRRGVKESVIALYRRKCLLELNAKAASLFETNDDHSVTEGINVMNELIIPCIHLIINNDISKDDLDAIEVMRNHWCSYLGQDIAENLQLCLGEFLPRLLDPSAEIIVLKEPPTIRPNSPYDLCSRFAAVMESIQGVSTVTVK
How it was run: as §1

Measured: log2 ratio of Biotin-Ahx-Ub-VS probe labelling

USP24, sequence (Q9UPU5 whole entry): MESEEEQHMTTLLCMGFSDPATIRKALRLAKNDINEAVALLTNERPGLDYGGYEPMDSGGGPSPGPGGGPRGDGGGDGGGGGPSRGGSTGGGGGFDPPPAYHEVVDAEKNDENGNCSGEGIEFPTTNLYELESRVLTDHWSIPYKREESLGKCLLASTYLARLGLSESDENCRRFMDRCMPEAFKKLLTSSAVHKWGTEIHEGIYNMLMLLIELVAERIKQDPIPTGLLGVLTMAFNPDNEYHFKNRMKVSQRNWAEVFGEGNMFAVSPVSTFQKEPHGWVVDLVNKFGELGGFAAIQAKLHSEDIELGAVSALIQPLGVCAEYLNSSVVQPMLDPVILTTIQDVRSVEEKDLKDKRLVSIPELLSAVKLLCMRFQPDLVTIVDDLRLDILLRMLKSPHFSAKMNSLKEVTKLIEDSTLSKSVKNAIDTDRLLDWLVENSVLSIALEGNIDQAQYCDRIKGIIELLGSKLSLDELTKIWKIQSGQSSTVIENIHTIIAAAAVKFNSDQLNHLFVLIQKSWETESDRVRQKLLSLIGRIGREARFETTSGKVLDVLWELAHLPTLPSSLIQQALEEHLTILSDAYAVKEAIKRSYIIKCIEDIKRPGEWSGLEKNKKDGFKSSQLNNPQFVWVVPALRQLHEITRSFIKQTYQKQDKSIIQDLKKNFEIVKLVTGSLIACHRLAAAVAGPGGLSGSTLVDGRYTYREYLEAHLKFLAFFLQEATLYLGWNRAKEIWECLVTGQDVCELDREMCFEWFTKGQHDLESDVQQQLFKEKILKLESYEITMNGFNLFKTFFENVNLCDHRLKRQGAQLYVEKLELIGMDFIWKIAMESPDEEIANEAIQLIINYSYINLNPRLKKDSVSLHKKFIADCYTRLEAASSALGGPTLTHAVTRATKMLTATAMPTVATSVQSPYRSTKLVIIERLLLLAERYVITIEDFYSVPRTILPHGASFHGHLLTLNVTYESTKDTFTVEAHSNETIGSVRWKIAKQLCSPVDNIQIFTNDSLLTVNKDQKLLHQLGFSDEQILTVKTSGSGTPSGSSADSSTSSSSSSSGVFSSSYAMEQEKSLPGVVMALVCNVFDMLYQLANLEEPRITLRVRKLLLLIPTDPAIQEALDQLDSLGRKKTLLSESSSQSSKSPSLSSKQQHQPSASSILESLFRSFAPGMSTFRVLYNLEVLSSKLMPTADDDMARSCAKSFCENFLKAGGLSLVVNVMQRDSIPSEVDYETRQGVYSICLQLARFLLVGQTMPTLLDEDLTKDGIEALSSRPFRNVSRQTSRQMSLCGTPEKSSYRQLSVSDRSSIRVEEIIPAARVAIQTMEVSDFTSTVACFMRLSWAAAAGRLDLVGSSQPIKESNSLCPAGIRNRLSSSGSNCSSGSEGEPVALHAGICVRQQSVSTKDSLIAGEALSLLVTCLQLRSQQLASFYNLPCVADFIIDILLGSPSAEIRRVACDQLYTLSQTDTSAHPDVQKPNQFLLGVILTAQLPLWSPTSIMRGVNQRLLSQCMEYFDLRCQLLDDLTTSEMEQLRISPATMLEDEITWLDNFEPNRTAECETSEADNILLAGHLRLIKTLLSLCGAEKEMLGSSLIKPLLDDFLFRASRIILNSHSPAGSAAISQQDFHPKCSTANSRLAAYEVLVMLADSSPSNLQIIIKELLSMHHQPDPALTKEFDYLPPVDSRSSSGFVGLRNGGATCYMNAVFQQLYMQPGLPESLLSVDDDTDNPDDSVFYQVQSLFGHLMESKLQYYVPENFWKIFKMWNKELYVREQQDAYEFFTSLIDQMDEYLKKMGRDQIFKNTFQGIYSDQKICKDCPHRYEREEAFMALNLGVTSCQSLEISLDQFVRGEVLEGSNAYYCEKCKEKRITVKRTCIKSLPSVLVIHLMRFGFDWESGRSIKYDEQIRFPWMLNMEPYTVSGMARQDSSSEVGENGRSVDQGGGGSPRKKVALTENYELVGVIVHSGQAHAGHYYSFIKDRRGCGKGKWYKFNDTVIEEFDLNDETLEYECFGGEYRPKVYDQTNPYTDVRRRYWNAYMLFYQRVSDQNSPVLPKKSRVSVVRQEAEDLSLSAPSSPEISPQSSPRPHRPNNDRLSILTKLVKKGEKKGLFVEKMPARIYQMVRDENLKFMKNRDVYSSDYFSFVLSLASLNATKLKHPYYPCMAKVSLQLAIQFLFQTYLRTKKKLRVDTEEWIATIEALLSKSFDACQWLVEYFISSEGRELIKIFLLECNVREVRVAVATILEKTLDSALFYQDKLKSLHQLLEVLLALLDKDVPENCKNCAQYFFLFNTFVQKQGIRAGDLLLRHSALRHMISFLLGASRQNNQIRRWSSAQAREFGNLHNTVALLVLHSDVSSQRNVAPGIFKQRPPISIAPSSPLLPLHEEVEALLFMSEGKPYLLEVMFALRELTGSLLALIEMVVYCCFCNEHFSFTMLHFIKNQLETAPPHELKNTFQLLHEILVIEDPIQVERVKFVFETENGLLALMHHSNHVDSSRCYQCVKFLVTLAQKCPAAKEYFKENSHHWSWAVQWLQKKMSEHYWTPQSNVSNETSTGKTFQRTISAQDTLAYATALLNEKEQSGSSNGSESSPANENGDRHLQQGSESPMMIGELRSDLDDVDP

COc1ccc(CN(C)C(=O)CCl)cc1
inactive: USP19 -0.211 | USP22 -0.227 | USP24 -0.564 | USP25 -0.245 | USP28 -0.499
